Experimental findings from PubChem BioAssay (NCATS) are described below.

Results filed as inconclusive are left out. The source made the active and inactive calls. Calls come from the whole dose curve; as a rule, active = well fitted curve in the direction sought with a large enough effect; inconclusive = small, poorly fitted or top-dose-only effect, or another doubt; inactive = no such curve, though single readings can be large; an effect the other way counts as inactive or inconclusive. Bridge positions count the residues as written; N and C are the ends. Square brackets hold non-standard residues; d marks the D form. Peptide text beside a SMILES is read from it. * marks the point of attachment. Ileψ(thiazoline)Cys = CC[C@H](C)[C@H](N)C1=N[C@H](C(=O)*)CS1; d(aIle) = CC[C@H](C)[C@@H](N)C(=O)O; dOrn = NCCC[C@@H](N)C(=O)O

A short description of experiment [1]: S16 Schwann cell viability assay (CellTiter-Glo assay) (AID 624031).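 Note: cellular ATP luminescence as a viability measure; nearly all actives have a fitted effect of over 70% in size.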 Summed up: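 Native S16 rat Schwann cells in DMEM/10% FBS without phenol red were incubated overnight, then exposed to compounds for 24 h at 37 °C/5% CO2. Viability was read as ATP luminescence (CellTiter-Glo), normalized to no-cell wells and DMSO (0%).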
A general note: In ATP-based viability assays light output follows the ATP content of the culture.

The subject of experiment [2] is ATS189. Description: qHTS profiling for inhibitors of Plasmodium falciparum proliferation (AID 504749). Note: nearly all actives have a fitted effect of over 60% in size. Note: potency is the fitted concentration of half-maximal effect. Particulars: P. falciparum in erythrocytes, SYBR Green DNA, 72 h; series mostly up to 12.8 µM. In a few lines:
(§1)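 Three-day growth assay of blood-stage parasites in erythrocytes (0.3% parasitemia, 2.5% hematocrit) at 37 C, 5% CO2, quantified by SYBR Green DNA staining after overnight detergent lysis.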

The test system of experiment [3] is ATS95. The description is as above. Particulars: P. falciparum in erythrocytes, SYBR Green DNA, 72 h; series mostly up to 12.8 µM. Summed up:
as §1

Experiment [4] deals with CP185. The description is as above. Particulars: P. falciparum in erythrocytes, SYBR Green DNA, 72 h; series mostly up to 12.8 µM. In a few lines: as §1
The subject of experiment [5] is CP201. The experiment is described as above. Particulars: P. falciparum in erythrocytes, SYBR Green DNA, 72 h; series mostly up to 12.8 µM. Summed up:
as §1

Experiment [6] relates to CP203. The description is as above. The following applies: P. falciparum in erythrocytes, SYBR Green DNA, 72 h; series mostly up to 12.8 µM. In a few lines:
as §1

In experiment [7] the test system is CP237. The experiment is described as above. Particulars: P. falciparum in erythrocytes, SYBR Green DNA, 72 h; series mostly up to 12.8 µM. Summed up:
as §1

In experiment [8] the test system is CP247. The experiment is described as above. The following applies: P. falciparum in erythrocytes, SYBR Green DNA, 72 h; series mostly up to 12.8 µM. Summed up: as §1
Experiment [9] deals with CP260. The experiment is described as above. Particulars: P. falciparum in erythrocytes, SYBR Green DNA, 72 h; series mostly up to 12.8 µM. Summed up: as §1
In experiment [10] the test system is CP265. The experiment is described as above. The following applies: P. falciparum in erythrocytes, SYBR Green DNA, 72 h; series mostly up to 12.8 µM. Summed up:
as §1

Experiment [11] deals with CP266. The experiment is described as above. The following applies: P. falciparum in erythrocytes, SYBR Green DNA, 72 h; series mostly up to 12.8 µM. Summed up: as §1
In experiment [12] the test system is CP286. Described as above. Particulars: P. falciparum in erythrocytes, SYBR Green DNA, 72 h; series mostly up to 12.8 µM. In a few lines: as §1
The subject of experiment [13] is CP325. The description is as above. Particulars: P. falciparum in erythrocytes, SYBR Green DNA, 72 h; series mostly up to 12.8 µM. In a few lines: as §1
Experiment [14] relates to DIV17. The experiment is described as above. Particulars: P. falciparum in erythrocytes, SYBR Green DNA, 72 h; series mostly up to 12.8 µM. In a few lines: as §1
The subject of experiment [15] is DIV30. The description is as above. Particulars: P. falciparum in erythrocytes, SYBR Green DNA, 72 h; series mostly up to 12.8 µM. Summed up: as §1
Experiment [16] concerns Dd2. The experiment is described as above. The following applies: P. falciparum in erythrocytes, SYBR Green DNA, 72 h; series mostly up to 12.8 µM. In a few lines: as §1
Experiment [17] relates to ICS. The experiment is described as above. Particulars: P. falciparum in erythrocytes, SYBR Green DNA, 72 h; series mostly up to 12.8 µM. Summed up:
as §1

In experiment [18] the test system is PAD. Described as above. The following applies: P. falciparum in erythrocytes, SYBR Green DNA, 72 h; series mostly up to 12.8 µM. Summed up: as §1
For experiment [19], the system named is TAB165. The experiment is described as above. Particulars: P. falciparum in erythrocytes, SYBR Green DNA, 72 h; series mostly up to 12.8 µM. Summed up:
as §1

In experiment [20] the test system is CP262. Described as above. Particulars: P. falciparum in erythrocytes, SYBR Green DNA, 72 h; series mostly up to 12.8 µM. In a few lines:
as §1

As to `CO[C@@H]1C[C@H](O[C@H]2[C@@H](C)[C@H](O[C@@H]3O[C@@H](C)C[C@@H](N(C)C)[C@@H]3OC(C)=O)[C@H](C)C[C@]3(CO3)C(=O)[C@H](C)[C@H](OC(C)=O)[C@H](C)[C@H](C)OC(=O)[C@@H]2C)O[C@H](C)[C@@H]1OC(C)=O`, the compound was classed as inactive in experiment [1]. Further, the Potency result in experiment [2], in [3], in experiment [4], in experiment [5], in [6] and in experiment [7] was “inactive” each time. The Potency entry in experiment [8], in experiment [9], in experiment [10], in experiment [11], in experiment [12] and in [13] was “inactive” in each case. Moreover, the Potency entry in experiment [14], in [15], in experiment [16], in [17], in experiment [18] and in experiment [19] was “inactive” throughout.

Take `C[C@H](O)Cn1cnc2c1c(=O)n(C)c(=O)n2C`: the call in experiment [1] was inactive. The Potency result in experiment [2], in experiment [3], in [4], in experiment [5], in [6] and in experiment [7] was “inactive” each time. Further, the Potency result in experiment [8], in experiment [9], in experiment [20], in experiment [10], in experiment [11] and in experiment [12] was “inactive” each time. The Potency entry in experiment [13], in experiment [14], in experiment [15], in experiment [16], in experiment [17] and in [18] was “inactive” each time. Further, the Potency result in experiment [19] was “inactive”.

For `C[C@@H]1C[C@H]2[C@@H]3C[C@H](F)C4=CC(=O)C=C[C@@]4(C)[C@]3(F)[C@H](O)C[C@]2(C)[C@@]1(O)C(=O)CO`, the compound was classed as inactive in [1]. The Potency entry in experiment [2], in experiment [3], in experiment [4], in [5], in experiment [6] and in experiment [7] was “inactive” each time. Moreover, the Potency entry in experiment [8], in experiment [9], in experiment [20], in experiment [10], in experiment [11] and in experiment [12] was “inactive” in each case. In addition, the Potency entry in [13], in [14], in [15], in experiment [16], in experiment [17] and in experiment [18] was “inactive” each time. Further, the Potency entry in experiment [19] is “inactive”.

With `COc1ccccc1OC[C@H](O)CO`, the compound was classed as inactive in experiment [1]. Further, the Potency result in [2], in [3], in experiment [4], in [5], in [6] and in [7] was “inactive” each time. The Potency entry in experiment [8], in experiment [9], in experiment [20], in experiment [10], in [11] and in [12] was “inactive” each time. Besides, the Potency result in experiment [13], in experiment [14], in experiment [15], in [16], in [17] and in experiment [18] was “inactive” each time. Besides, in experiment [19], the Potency entry was “inactive”.

On to `Cc1ccc2c(c1)c1c3n2CCN[C@H]3CCC1`, for which the Potency result in experiment [3], in [4], in experiment [5], in experiment [8], in experiment [9] and in experiment [20] was “inactive” throughout. In addition, the Potency entry in [11] and in [13] was “inactive” in each case. In addition, the Potency in experiment [7] is 12.6 µM (active); in experiment [14], 12 µM (active).

Take `CC(C)(C)NC[C@@H](O)COc1ccccc1C1CCCC1`: the Potency in [2] is 3.16 µM (active); in experiment [3], 3.55 µM (active); in [4], 3.16 µM (active); in experiment [6], 3.22 µM (active); in experiment [7], 3.55 µM (active); in experiment [9], 3.16 µM (active). The Potency in experiment [12] is 3.55 µM (active); in experiment [13] it was 4.55 µM (active); in experiment [14] it was 3.22 µM (active); in experiment [15], 5.73 µM (active); in [16], 1.58 µM (active); in experiment [17] it was 1.41 µM (active). Besides, the Potency in [18] is 3.16 µM (active); in experiment [19], 3.55 µM (active).

`CCN[C@@H]1C[C@H](N)[C@H](O[C@H]2OC(CN)=CC[C@H]2N)[C@@H](O)[C@H]1O[C@H]1OC[C@@](C)(O)[C@@H](NC)[C@@H]1O`: the call in experiment [1] was inactive. The Potency entry in [2], in experiment [3], in experiment [4], in [5], in [6] and in experiment [7] was “inactive” each time. Further, the Potency entry in [8], in experiment [9], in [20], in experiment [10], in experiment [11] and in [12] was “inactive” in each case. The Potency result in experiment [13], in [14], in experiment [15], in [16], in experiment [17] and in experiment [18] was “inactive” in each case. Besides, the Potency result in [19] was “inactive”.

Turning to `O=C(N/N=C\c1ccc([N+](=O)[O-])o1)c1ccc(O)cc1`, the Potency in experiment [2] was 3.16 µM (active); in experiment [3], 3.16 µM (active); in experiment [4], 2.24 µM (active); in experiment [5], 5.73 µM (active); in experiment [6] it was 5.1 µM (active); in experiment [7] it was 2.51 µM (active). The Potency in [8] was 2.82 µM (active); in experiment [9], 2.51 µM (active); in experiment [10], 3.16 µM (active); in experiment [12], 2.51 µM (active); in experiment [14], 2.28 µM (active); in experiment [15] it was 5.1 µM (active). In addition, the Potency in experiment [16] was 3.55 µM (active); in experiment [17], 1.41 µM (active); in [18], 2.51 µM (active); in experiment [19] it was 3.16 µM (active).

On to `CC[C@H](C)[C@H](N)C1=N[C@H](C(=O)N[C@@H](CC(C)C)C(=O)N[C@@H](CCC(=O)O)C(=O)N[C@@H](C(=O)N[C@H]2CCCCNC(=O)[C@@H](CC(N)=O)NC(=O)[C@@H](CC(=O)O)NC(=O)[C@@H](Cc3cnc[nH]3)NC(=O)[C@@H](Cc3ccccc3)NC(=O)[C@@H]([C@@H](C)CC)NC(=O)[C@@H](CCCN)NC2=O)[C@@H](C)CC)CS1` ({Ileψ(thiazoline)Cys}-LE[d(aIle)]K[dOrn][d(aIle)][dF][dH][dD][dN]; lactam 4-C), for which the outcome in experiment [1] was inactive. In addition, the Potency result in experiment [2], in [3], in experiment [4], in experiment [5], in experiment [6] and in [7] was “inactive” each time. Further, the Potency entry in [8], in [9], in experiment [20], in experiment [10], in experiment [11] and in [12] was “inactive” each time. The Potency entry in experiment [13], in experiment [14], in [15], in experiment [16], in experiment [17] and in experiment [18] was “inactive” in each case. Besides, the Potency entry in [19] was “inactive”.

Turning to `C[C@@H]1O[C@H](O[C@@H]2\C=C/C=C\C=C/C=C\C[C@H](C)OC(=O)/C=C\[C@H]3O[C@@H]3C[C@H](O)C[C@]3(O)C[C@@H](O)[C@@H](C(=O)O)[C@H](C2)O3)[C@@H](O)[C@H](N)[C@@H]1O` (stereo in doubt), in experiment [1], the outcome was inactive. Moreover, the Potency result in experiment [2], in [3], in [4], in [5], in experiment [6] and in experiment [7] was “inactive” in each case. Moreover, the Potency result in experiment [8], in [9], in experiment [20], in experiment [10], in experiment [11] and in experiment [12] was “inactive” throughout. Further, the Potency result in experiment [13], in [14], in experiment [15], in [16], in [17] and in experiment [18] was “inactive” each time. Besides, the Potency entry in [19] was “inactive”.

As for `c1ccc2c(c1)CCC[C@@H]2C1=NCCN1`, in experiment [1], the result was inactive. Further, the Potency result in [2], in experiment [3], in [4], in [5], in experiment [6] and in experiment [7] was “inactive” in each case. The Potency entry in experiment [8], in [9], in experiment [20], in experiment [10], in [11] and in [12] was “inactive” in each case. The Potency entry in experiment [13], in experiment [14], in experiment [15], in experiment [16], in [17] and in experiment [18] was “inactive” in each case. In [19], the Potency entry is “inactive”.
